Test results from ChEMBL document CHEMBL1961873, “Compounds: GSK PKIS; Assays: Nanosyn kinase panel” (2012).

Legend:
[1] = target: Sphingosine kinase 1 (Homo sapiens) (UniProt Q9NYA1); conditions: at 1 µM;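 also: mean SPHK1 inhibition value reported from the GSK PKIS kinase panel screen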
[2] = target: T1, Sphingosine kinase 2 (Homo sapiens) (UniProt Q9NRA0); conditions: at 0.1 µM
T1 sequence (whole entry): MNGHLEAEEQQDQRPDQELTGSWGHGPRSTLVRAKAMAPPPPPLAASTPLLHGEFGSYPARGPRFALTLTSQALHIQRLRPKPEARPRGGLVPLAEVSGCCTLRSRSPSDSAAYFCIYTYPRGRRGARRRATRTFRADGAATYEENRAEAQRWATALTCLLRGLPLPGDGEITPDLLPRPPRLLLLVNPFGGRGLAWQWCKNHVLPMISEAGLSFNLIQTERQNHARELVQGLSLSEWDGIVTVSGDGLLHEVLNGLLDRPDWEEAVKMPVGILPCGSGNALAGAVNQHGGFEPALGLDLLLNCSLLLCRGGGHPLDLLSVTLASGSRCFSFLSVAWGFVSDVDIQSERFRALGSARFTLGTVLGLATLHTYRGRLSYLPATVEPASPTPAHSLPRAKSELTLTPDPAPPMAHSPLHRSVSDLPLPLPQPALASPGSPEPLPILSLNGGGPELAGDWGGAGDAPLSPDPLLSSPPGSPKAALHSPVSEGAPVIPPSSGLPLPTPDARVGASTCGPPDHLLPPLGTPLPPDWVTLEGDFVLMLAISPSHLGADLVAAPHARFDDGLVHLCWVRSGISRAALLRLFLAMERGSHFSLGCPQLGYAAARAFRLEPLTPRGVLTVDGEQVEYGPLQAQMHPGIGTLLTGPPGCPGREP

[3] = target: T1, Sphingosine kinase 2 (Homo sapiens); conditions: at 1 µM
[4] = target: Casein kinase II subunit alpha (Homo sapiens) (UniProt P68400); conditions: at 0.1 µM
Chain of Casein kinase II subunit alpha (Homo sapiens) (P68400 whole entry, looked up): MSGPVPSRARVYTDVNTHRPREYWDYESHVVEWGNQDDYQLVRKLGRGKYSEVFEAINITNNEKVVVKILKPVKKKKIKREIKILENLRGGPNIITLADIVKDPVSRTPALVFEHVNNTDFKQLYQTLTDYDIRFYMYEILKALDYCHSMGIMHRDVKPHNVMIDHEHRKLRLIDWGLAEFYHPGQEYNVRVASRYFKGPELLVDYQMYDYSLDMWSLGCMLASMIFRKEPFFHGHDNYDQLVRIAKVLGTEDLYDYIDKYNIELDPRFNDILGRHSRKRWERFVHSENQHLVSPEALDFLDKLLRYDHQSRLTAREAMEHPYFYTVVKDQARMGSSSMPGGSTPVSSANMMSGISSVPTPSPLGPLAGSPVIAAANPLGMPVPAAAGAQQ

[5] = target: Casein kinase II subunit alpha (Homo sapiens) (UniProt P68400); conditions: at 1 µM
[6] = target: T2, Inhibitor of nuclear factor kappa-B kinase subunit alpha (Homo sapiens) (UniProt O15111); conditions: at 0.1 µM
T2 sequence (whole entry): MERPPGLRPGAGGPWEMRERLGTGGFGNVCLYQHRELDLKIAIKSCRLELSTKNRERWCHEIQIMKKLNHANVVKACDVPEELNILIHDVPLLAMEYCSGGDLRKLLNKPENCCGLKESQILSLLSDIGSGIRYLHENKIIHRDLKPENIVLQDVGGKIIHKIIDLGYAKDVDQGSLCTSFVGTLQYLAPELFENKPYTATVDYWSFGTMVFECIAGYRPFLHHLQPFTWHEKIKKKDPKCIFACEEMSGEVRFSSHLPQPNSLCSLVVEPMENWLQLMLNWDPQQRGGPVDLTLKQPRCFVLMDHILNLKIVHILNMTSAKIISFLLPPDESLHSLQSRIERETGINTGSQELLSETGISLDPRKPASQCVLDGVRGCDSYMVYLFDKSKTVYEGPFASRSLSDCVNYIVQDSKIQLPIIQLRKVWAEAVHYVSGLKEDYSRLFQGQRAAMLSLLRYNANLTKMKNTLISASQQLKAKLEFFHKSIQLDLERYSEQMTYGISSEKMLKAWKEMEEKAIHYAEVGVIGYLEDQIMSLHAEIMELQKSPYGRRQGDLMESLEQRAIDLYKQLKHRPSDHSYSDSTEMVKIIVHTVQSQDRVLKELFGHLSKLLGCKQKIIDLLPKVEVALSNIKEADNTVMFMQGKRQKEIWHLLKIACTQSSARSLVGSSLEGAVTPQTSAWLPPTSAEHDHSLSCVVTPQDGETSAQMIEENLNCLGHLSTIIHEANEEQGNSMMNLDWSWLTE

[7] = target: T2, Inhibitor of nuclear factor kappa-B kinase subunit alpha (Homo sapiens); conditions: at 1 µM
[8] = target: T3, Inhibitor of nuclear factor kappa-B kinase subunit beta (Homo sapiens) (UniProt O14920); conditions: at 0.1 µM
T3 sequence (whole entry): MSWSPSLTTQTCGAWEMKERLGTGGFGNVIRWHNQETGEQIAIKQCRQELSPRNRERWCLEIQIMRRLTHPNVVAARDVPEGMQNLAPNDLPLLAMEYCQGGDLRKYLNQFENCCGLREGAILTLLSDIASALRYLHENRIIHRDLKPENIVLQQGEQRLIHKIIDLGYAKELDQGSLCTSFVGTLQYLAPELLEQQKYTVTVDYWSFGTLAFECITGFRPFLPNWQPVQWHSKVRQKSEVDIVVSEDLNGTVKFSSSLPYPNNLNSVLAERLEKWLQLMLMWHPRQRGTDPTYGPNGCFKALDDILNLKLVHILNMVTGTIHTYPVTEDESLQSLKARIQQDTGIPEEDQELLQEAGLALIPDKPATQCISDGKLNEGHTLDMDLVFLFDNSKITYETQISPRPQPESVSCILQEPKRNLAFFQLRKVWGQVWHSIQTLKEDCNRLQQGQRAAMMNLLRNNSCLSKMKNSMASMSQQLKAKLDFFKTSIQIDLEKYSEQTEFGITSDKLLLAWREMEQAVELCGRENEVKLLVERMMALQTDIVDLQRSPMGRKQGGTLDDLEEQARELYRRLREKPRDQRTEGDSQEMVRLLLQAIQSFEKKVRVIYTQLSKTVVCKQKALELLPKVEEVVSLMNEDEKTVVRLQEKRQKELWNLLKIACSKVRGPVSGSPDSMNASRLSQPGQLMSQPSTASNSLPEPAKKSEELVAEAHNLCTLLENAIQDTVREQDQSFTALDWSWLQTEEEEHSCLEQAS

[9] = target: T3, Inhibitor of nuclear factor kappa-B kinase subunit beta (Homo sapiens); conditions: at 1 µM
[10] = target: T4, Inhibitor of nuclear factor kappa-B kinase subunit epsilon (Homo sapiens) (UniProt Q14164); conditions: at 0.1 µM
T4 sequence (whole entry): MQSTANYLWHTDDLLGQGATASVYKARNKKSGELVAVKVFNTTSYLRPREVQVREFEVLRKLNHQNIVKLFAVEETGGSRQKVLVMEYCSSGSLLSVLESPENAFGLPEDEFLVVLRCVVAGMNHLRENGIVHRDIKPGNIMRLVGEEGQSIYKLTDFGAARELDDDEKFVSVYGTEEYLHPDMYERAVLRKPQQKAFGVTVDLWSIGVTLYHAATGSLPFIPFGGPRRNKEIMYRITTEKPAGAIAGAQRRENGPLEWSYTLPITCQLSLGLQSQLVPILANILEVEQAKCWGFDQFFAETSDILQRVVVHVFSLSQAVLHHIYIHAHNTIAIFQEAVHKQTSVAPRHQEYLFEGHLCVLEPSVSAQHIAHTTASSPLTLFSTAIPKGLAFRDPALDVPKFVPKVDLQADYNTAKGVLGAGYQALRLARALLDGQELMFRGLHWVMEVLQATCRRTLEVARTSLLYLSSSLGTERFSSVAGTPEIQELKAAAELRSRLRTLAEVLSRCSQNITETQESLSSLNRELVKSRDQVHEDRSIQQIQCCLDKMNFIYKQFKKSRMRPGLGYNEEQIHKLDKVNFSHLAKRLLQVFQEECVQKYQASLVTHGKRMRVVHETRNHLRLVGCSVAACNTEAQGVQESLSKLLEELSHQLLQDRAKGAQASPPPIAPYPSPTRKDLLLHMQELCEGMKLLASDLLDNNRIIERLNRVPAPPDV

[11] = target: T4, Inhibitor of nuclear factor kappa-B kinase subunit epsilon (Homo sapiens); conditions: at 1 µM
[12] = target: T5, Serine/threonine-protein kinase Nek1 (Homo sapiens) (UniProt Q96PY6); conditions: at 0.1 µM
T5 sequence (whole entry): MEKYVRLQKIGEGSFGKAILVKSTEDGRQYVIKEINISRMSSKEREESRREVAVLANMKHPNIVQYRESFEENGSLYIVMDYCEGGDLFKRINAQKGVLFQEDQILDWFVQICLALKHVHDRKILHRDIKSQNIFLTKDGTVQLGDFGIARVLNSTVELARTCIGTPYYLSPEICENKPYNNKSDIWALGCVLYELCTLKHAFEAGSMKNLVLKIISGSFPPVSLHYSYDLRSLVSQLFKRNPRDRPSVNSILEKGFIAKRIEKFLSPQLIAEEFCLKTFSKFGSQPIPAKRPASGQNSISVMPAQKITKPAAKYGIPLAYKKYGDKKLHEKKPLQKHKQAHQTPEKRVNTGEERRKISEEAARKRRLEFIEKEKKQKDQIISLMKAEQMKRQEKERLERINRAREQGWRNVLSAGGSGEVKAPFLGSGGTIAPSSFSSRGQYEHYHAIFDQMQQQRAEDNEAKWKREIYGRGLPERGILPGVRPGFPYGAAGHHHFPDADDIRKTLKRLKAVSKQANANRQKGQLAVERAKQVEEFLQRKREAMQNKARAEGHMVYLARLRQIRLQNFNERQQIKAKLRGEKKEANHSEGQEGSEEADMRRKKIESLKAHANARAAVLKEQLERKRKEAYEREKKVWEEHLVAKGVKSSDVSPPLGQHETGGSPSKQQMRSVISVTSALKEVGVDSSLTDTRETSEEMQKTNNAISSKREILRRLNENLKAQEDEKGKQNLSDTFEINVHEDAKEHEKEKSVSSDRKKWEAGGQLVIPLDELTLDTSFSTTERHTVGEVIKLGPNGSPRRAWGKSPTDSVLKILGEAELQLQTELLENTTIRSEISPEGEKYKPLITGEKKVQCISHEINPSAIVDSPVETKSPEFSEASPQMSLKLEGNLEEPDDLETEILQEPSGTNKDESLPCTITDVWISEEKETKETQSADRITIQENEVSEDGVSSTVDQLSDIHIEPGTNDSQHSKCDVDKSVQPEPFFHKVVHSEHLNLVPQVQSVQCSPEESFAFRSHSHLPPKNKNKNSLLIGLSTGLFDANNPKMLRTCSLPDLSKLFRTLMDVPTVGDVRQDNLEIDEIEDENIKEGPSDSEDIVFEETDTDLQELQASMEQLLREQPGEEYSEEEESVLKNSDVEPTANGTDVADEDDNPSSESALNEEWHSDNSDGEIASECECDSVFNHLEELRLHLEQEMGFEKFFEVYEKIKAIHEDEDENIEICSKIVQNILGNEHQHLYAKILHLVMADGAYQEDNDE

[13] = target: T5, Serine/threonine-protein kinase Nek1 (Homo sapiens); conditions: at 1 µM
[14] = target: T6, Serine/threonine-protein kinase Nek2 (Homo sapiens) (UniProt P51955); conditions: at 0.1 µM
T6 sequence (whole entry): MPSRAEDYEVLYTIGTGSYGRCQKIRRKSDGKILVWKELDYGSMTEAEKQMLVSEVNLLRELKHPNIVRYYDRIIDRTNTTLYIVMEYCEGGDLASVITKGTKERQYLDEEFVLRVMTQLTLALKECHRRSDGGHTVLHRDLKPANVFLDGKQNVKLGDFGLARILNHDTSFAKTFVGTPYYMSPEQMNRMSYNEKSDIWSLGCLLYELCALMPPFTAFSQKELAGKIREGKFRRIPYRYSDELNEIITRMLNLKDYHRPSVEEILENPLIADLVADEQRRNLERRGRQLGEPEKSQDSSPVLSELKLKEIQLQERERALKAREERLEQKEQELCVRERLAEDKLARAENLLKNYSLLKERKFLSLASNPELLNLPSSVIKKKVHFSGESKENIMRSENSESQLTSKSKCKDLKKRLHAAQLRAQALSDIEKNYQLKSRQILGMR

[15] = target: T6, Serine/threonine-protein kinase Nek2 (Homo sapiens); conditions: at 1 µM
[16] = target: Serine/threonine-protein kinase Nek6 (Homo sapiens) (UniProt Q9HC98); conditions: at 0.1 µM
Chain of Serine/threonine-protein kinase Nek6 (Homo sapiens) (Q9HC98 whole entry): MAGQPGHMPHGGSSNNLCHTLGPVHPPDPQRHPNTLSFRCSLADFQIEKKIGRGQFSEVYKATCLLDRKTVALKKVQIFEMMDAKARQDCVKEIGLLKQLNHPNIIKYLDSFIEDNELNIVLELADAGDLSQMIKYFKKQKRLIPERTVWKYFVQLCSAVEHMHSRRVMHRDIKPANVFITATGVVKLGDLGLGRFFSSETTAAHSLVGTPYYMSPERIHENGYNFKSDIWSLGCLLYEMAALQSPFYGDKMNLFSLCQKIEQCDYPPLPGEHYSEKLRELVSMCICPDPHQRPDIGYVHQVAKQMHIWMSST

[17] = target: Serine/threonine-protein kinase Nek6 (Homo sapiens) (UniProt Q9HC98); conditions: at 1 µM
[18] = target: Serine/threonine-protein kinase Nek7 (Homo sapiens) (UniProt Q8TDX7); conditions: at 0.1 µM
Chain of Serine/threonine-protein kinase Nek7 (Homo sapiens) (Q8TDX7 whole entry, looked up): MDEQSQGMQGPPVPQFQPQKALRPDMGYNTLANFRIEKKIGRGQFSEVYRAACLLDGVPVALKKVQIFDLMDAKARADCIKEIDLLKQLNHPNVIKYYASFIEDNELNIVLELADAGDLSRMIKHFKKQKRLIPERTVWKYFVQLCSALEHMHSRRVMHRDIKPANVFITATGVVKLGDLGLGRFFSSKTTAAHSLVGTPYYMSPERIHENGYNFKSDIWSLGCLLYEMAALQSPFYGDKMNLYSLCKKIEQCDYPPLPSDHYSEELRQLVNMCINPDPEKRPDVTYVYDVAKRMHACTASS

[19] = target: Serine/threonine-protein kinase Nek7 (Homo sapiens) (UniProt Q8TDX7); conditions: at 1 µM
[20] = target: T7, Serine/threonine-protein kinase Nek9 (Homo sapiens) (UniProt Q8TD19); conditions: at 0.1 µM;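 also: reported value is the mean percent inhibition of NEK9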
T7 sequence (whole entry): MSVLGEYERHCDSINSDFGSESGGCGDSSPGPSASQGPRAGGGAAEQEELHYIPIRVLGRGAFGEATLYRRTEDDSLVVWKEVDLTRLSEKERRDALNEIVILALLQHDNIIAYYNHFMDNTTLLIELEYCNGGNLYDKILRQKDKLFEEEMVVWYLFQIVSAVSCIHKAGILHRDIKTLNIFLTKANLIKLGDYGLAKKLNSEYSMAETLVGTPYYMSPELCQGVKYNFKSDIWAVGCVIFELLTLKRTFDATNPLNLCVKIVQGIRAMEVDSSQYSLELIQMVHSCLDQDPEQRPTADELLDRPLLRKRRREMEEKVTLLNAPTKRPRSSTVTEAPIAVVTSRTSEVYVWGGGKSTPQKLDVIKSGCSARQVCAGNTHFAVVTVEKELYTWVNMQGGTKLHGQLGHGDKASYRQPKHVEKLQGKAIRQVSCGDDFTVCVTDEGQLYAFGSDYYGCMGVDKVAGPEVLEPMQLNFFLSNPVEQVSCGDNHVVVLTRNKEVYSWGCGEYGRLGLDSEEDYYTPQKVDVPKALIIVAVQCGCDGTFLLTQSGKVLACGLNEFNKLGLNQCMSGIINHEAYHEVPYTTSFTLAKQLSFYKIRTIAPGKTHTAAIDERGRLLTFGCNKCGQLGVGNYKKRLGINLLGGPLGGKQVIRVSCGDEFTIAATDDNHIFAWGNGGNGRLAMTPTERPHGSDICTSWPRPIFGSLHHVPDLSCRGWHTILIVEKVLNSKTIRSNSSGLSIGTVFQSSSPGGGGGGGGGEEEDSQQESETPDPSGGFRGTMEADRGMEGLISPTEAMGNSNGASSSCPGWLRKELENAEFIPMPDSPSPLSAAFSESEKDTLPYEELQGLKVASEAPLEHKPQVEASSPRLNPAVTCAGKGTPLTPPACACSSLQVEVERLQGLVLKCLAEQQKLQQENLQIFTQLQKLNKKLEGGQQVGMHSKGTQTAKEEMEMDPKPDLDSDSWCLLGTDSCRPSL

Chain of Sphingosine kinase 1 (Homo sapiens) (Q9NYA1 whole entry): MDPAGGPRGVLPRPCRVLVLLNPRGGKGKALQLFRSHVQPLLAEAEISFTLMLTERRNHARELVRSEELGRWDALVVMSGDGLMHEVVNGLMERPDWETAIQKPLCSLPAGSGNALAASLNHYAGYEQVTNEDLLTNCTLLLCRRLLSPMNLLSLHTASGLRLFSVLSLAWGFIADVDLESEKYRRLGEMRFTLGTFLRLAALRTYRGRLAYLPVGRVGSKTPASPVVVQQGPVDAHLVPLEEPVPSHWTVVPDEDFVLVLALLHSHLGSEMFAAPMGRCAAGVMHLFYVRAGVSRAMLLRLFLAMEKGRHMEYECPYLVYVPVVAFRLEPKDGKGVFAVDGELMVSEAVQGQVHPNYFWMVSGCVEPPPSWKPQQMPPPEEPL

CN1CCN(CCCNc2nc3ccc(Oc4ccc(NC(=O)Nc5cc(C(F)(F)F)ccc5F)cc4)cc3[nH]2)CC1
inhibition [1]: -1.27%
inhibition [2]: -0.2%
inhibition [3]: -0.28%
inhibition [4]: -2.06%
inhibition [5]: -5.31%
inhibition [6]: 3.44%
inhibition [7]: -6.02%
inhibition [8]: 0.21%
inhibition [9]: -0.85%
inhibition [10]: -0.49%
inhibition [11]: -0.63%
inhibition [12]: 1.41%
inhibition [13]: 0.88%
inhibition [14]: 0.71%
inhibition [15]: 0.01%
inhibition [16]: 3.67%
inhibition [17]: -2.03%
inhibition [18]: 3.61%
inhibition [19]: 0.94%
inhibition [20]: 2.54%

Fc1ccc(-c2nc3n(c2-c2ccncc2)CCS3)cc1
inhibition [1]: -0.03%
inhibition [2]: -0.14%
inhibition [3]: -0.18%
inhibition [4]: 0.53%
inhibition [5]: -1.41%
inhibition [6]: 5.66%
inhibition [7]: 4.06%
inhibition [8]: 6.22%
inhibition [9]: 4.63%
inhibition [10]: 5.03%
inhibition [11]: 4.11%
inhibition [12]: 2.77%
inhibition [13]: 2.98%
inhibition [14]: 4.83%
inhibition [15]: 4.36%
inhibition [16]: 0.55%
inhibition [17]: 0.72%
inhibition [18]: 5.52%
inhibition [19]: 2.5%
inhibition [20]: 2.21%
